ChEMBL document CHEMBL3988442, “University of Dundee, Small-Polar-MMV Screening Library” (2021)
Where “and” joins values, the source holds several entries; their conditions need not be identical. Equal entries are not always repeated. For some of these results: Entries with a potency or affinity are not part of this list.

Assays:
Set-up in all cases: scale not given: direction of the effect not stated beside the values
[1] = molecular target: Protein translocase subunit SecA (Escherichia coli (strain K12)) (UniProt P10408); assay: Assay to Identify E. coli SecA ATPase Inhibitors; assay type: functional; settings: 30 µM
Sequence of Protein translocase subunit SecA (Escherichia coli (strain K12)) (P10408 whole entry): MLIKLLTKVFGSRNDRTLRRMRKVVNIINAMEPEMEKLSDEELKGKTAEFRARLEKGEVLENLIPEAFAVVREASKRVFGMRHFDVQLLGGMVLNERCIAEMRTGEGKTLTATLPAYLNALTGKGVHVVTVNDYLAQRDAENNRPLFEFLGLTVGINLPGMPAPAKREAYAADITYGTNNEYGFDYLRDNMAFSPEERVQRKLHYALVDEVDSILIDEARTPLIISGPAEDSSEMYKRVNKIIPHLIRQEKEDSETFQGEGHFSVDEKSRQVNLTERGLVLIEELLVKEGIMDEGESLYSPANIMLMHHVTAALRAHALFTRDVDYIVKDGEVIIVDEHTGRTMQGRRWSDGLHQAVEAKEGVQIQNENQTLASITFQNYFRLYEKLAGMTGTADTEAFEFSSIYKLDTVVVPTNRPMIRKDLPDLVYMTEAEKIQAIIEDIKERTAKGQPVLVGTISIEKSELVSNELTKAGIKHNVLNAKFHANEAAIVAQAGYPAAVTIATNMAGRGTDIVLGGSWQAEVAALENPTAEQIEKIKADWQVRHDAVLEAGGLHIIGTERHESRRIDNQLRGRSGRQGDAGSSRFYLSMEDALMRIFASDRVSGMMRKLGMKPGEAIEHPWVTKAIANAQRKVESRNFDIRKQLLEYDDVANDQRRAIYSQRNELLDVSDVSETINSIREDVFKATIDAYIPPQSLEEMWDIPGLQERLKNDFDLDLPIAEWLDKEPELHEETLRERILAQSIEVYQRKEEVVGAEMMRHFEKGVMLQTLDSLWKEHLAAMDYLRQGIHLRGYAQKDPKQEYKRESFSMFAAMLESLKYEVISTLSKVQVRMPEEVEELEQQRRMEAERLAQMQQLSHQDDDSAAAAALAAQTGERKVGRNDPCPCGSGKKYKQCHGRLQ

[2] = molecular target: T1, Ubiquitin-activating enzyme e1, putative (Leishmania donovani (strain BPK282A1)) (UniProt E9BSI1); assay: Leishmania donovani Ubiquitin Activating Enzyme (LdE1); assay type: functional; settings: 30 µM
T1 sequence (whole entry): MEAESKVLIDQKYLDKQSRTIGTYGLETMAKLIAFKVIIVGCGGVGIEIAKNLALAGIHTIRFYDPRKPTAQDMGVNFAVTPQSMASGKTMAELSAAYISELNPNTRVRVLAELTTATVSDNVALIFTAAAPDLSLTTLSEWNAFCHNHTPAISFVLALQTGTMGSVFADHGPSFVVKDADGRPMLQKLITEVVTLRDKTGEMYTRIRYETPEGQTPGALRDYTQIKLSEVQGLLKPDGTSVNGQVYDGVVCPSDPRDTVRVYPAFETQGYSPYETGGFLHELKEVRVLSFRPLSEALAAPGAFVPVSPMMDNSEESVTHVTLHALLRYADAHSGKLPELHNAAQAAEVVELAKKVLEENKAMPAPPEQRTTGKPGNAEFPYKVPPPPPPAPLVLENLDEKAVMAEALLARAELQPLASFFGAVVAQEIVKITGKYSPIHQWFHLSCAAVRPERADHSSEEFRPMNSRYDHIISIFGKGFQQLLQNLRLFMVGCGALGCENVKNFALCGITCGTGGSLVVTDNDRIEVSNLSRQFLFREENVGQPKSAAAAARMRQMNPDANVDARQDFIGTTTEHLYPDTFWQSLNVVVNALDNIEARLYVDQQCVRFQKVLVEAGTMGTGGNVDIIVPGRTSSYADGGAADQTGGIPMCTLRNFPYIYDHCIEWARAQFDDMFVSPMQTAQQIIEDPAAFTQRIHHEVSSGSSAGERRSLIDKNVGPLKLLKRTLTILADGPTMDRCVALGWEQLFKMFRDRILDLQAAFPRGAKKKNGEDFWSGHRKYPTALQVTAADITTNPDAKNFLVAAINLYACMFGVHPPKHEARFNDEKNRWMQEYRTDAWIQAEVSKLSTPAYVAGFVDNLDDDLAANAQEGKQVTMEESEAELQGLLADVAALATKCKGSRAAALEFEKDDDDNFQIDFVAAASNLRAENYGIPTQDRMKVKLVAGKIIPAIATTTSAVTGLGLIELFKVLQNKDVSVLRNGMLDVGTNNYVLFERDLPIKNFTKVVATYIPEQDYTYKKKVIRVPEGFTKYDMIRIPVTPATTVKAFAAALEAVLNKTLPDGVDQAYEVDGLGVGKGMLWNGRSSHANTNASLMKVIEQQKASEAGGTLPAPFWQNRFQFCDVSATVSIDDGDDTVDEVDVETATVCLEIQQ

[3] = molecular target: Sialic acid-binding Ig-like lectin 9 (Homo sapiens) (UniProt Q9Y336); assay: Hs-Siglec9 ALPHAscreen SOP 20170721; settings: 10 µM
Sequence of Sialic acid-binding Ig-like lectin 9 (Homo sapiens) (Q9Y336 whole entry): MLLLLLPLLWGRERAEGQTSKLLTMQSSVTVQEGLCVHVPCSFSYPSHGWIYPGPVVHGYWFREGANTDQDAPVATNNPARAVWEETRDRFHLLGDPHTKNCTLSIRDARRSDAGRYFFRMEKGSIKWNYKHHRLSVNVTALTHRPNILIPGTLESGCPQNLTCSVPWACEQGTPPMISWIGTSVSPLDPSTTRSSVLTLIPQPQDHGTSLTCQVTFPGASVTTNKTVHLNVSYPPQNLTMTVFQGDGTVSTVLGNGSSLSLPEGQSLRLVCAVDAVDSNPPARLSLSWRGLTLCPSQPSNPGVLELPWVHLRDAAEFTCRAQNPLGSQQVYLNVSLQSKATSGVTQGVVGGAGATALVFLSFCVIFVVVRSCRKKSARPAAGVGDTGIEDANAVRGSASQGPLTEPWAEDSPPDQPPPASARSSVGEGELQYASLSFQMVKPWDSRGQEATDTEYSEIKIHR

[4] = system: Trypanosoma cruzi; assay: Trypanosoma cruzi phosphomannomutase and mannose-1-phosphate guanylyltransferase assay; assay type: functional; settings: 10 µM
[5] = molecular target: T2, Arginase-2, mitochondrial (Homo sapiens) (UniProt P78540); assay: in vitro enzyme assay to detect the production of urea directly proportional to the activity of Arginase II; assay type: functional; settings: 33.3 µM; note: in the data most compounds retested in dose-response had high values
T2 sequence (whole entry): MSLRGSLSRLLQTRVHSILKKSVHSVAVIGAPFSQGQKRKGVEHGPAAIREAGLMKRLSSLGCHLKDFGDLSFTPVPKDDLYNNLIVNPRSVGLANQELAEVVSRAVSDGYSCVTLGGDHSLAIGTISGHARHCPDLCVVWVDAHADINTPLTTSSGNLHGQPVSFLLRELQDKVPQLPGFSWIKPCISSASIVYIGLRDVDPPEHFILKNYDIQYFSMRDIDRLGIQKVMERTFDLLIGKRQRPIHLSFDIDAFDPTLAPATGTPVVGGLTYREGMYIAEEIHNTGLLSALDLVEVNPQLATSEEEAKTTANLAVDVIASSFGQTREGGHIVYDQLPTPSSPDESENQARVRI

[6] = molecular target: T3, Proteasome subunit beta (Trypanosoma cruzi) (UniProt O96673); assay: Trypanosoma cruzi proteasome chymotrypsin-like activity (TcProtChymo) assay.; note: in the data most compounds retested in dose-response had high values; assay type: functional; settings: 9.37 µM
T3 sequence (whole entry): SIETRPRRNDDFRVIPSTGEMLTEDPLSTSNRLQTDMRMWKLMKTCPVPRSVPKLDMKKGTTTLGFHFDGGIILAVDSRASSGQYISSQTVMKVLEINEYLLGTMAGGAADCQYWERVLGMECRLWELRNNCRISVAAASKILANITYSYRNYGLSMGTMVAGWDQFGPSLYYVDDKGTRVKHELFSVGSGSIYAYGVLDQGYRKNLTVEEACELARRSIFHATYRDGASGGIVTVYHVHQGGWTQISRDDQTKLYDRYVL

[7] = species: Homo sapiens; assay: To identify inhibition of the IFN signalling (Jak-Stat) pathway via expression of an eGFP reporter gene under the control of an IFN-stimulated response element (ISRE) containing MxA promoter.; assay type: functional; settings: 30 µM
[8] = molecular target: T4, Tyrosyl-tRNA synthetase, putative (Trypanosoma cruzi (strain CL Brener)) (UniProt Q4DSP6); assay: Trypanosoma cruzi tyrosyl tRNA synthetase (TcYRS) _High Tyrosine SOP; assay type: functional; settings: 30 µM; note: in the data most compounds retested in dose-response had high values
T4 sequence (whole entry): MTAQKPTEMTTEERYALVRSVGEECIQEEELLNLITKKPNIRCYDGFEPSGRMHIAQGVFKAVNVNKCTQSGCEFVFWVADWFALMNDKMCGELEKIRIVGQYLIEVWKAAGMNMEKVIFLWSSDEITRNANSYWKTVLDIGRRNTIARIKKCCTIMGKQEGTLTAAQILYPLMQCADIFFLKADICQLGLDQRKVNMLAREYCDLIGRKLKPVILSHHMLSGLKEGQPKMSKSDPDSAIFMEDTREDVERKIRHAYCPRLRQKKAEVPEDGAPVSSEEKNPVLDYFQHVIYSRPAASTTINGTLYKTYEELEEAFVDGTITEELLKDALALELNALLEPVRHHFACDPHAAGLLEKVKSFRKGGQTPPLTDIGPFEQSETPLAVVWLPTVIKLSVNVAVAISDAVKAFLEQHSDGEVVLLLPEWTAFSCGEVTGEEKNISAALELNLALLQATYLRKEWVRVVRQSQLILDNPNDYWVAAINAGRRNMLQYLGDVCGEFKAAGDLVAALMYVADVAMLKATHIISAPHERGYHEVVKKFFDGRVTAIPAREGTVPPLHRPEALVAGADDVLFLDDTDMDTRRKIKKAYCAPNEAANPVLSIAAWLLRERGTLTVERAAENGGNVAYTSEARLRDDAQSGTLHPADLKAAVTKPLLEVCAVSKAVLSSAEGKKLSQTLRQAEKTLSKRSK

[9] = molecular target: T4, Tyrosyl-tRNA synthetase, putative (Trypanosoma cruzi (strain CL Brener)); assay: Trypanosoma cruzi tyrosyl tRNA synthetase (TcYRS) SOP; assay type: functional; settings: 30 µM
[10] = molecular target: Chromo domain-containing protein 1 (Saccharomyces cerevisiae (strain ATCC 204508 / S288c) (Baker's yeast)) (UniProt P32657); assay: ScCHD-1 Enzyme Inhibition Assay; assay type: functional; settings: 30 µM; note: in the data most compounds retested in dose-response had high values
Sequence of Chromo domain-containing protein 1 (Saccharomyces cerevisiae (strain ATCC 204508 / S288c) (Baker's yeast)) (P32657 whole entry, the tested form may be a part): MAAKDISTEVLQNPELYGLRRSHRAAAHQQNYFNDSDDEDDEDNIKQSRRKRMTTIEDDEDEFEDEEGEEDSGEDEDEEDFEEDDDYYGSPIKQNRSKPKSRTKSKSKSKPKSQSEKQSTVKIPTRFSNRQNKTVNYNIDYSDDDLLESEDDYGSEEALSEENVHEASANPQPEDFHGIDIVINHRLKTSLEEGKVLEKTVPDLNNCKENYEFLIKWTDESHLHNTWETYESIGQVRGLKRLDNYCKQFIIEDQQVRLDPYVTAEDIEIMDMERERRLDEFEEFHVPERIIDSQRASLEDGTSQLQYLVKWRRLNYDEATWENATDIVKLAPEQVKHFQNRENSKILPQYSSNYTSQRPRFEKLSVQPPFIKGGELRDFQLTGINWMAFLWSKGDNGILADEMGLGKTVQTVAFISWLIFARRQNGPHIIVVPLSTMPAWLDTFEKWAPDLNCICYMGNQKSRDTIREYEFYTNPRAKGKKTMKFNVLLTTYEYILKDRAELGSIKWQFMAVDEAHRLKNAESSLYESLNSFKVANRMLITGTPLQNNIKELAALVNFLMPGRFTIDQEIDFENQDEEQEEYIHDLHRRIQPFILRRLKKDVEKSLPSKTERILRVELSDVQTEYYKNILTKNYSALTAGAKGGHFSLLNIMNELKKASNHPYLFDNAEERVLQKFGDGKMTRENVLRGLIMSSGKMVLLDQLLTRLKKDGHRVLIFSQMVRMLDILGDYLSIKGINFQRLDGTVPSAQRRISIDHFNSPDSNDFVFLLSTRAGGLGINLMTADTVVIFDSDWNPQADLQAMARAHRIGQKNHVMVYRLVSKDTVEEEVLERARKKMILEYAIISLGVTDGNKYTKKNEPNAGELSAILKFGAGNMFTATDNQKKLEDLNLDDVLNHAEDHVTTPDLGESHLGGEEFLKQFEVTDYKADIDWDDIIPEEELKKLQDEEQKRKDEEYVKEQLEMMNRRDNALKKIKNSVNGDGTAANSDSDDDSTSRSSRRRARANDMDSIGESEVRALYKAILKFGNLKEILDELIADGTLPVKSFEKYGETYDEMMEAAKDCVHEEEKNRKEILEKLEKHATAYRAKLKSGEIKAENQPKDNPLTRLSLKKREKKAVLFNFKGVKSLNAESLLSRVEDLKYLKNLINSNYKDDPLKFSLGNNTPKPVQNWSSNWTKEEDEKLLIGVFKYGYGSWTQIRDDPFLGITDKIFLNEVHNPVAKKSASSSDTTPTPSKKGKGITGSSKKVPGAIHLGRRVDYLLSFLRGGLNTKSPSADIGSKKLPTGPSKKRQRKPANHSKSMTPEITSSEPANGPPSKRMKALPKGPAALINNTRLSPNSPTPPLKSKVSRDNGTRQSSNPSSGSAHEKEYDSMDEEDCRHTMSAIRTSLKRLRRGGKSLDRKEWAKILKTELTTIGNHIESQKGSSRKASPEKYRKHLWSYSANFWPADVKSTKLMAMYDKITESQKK

[11] = system: N/A; assay: Trypanosoma cruzi proteasome luciferase counter-screen; assay type: functional; settings: 9.37 µM

| Compound | Percent Effect [1] | Percent Effect [2] | Percent Effect [3] | Percent Effect [4] | Percent Effect [5] | Percent Effect [6] | Percent Effect [7] | Percent Effect [8] | Percent Effect [9] | Percent Effect [10] | Percent Effect [11] |
| --- | --- | --- | --- | --- | --- | --- | --- | --- | --- | --- | --- |
| CC(C)CCC(=O)NC(C)c1nnc2n1CCCCC2 (stereo not given) | -1.02% | 10.4% | 4.23% | 2.42% | -0.205% | 6.84% | -5.87% | 2.94% | 7.06% | -9.02% | – |
| Cc1[nH]/c(=N\C(=O)c2csc(NCC(C)C)n2)sc1C | -5.08% | 5.41% | 2.69% | -3.2% | -2.45% | – | 20.5% | 5.85% | 21.9% | 0.249% | 53.4% and 61% |
| O=C(NCCCn1ccnc1)N1CCN(c2cccs2)CC1 | -5.79% | -10.4% | 7.23% | 2.42% | -9.22% | 12.8% | -11.9% | 28.4% | 11.8% | 0.725% | – |
| Fc1cccc(CN2CCO[C@H]3[C@@H](OCc4ccccn4)CC[C@@H]32)c1 | -6.18% | 6.49% | -6.92% | 7.3% | -3.24% | 8.91% | 4.17% | 2.63% | 15.4% | -0.559% | – |
| O=C1CC(c2cccc(O)c2)c2sc(C(=O)O)c(-c3ccccc3)c2N1 (stereo not given) | 7.88% | -10.8% | -0.96% | -8.24% | -10.1% | 13% | 31.3% | -9.04% | -2.44% | -0.195% | – |
| Cc1nnc2n1CCN(C(C(=O)NC1CC1)c1ccccc1)C2 (stereo not given) | -3.46% | 2.56% | 6.36% | 3.47% | 3.69% | 5.72% | 8.81% | 3.35% | 13.2% | -2.99% | – |
| CC(C)CN1C[C@@H]2CN(C(=O)[C@H]3CCCO3)C[C@@H]2C1=O | -2.4% | 16.9% | -1.93% | -7.13% | 3.65% | 5.06% | 7.85% | -5.8% | 12.5% | -5.7% | – |
| COc1ccccc1OC1CCN(Cc2cnc(N(C)C)nc2)CC1 | -8.85% | 0% | 3.25% | -1.84% | -3.15% | – | 1.97% | 3.72% | 9.76% | -4% | 13.7% and 17.2% |
| CN(C)C(=O)[C@@H]1CCO[C@@H]2CCN(Cc3ccc4c(c3)OCO4)C[C@@H]21 | -3.73% | 11.7% | -6.65% | 7.5% | -4.86% | 10.9% | 0.999% | 3.68% | 2.56% | 2.41% | – |
| O=C(Cc1c[nH]c2ccccc12)N1CCC(Nc2cccnn2)CC1 | -6.75% | 15.6% | 5.29% | -4.1% | 3.07% | 5.96% | 5.15% | 7.84% | 16.5% | -5.46% | – |
